Results on 36 compounds are retold here after PubChem BioAssay.

Structures are written as SMILES.

The target in this assay is Torsin-1A (Homo sapiens) (UniProt O14656). Put plainly: torsin A binders from cell lysate, primary screen, small-molecule microarray, wild-type, 635/667 nm (AID 1149). The settings on record: COS7 hTOR1A-WT lysate, 635 nm fluorescence, higher = more signal.
Sequence of Torsin-1A (Homo sapiens) (O14656 whole entry, looked up): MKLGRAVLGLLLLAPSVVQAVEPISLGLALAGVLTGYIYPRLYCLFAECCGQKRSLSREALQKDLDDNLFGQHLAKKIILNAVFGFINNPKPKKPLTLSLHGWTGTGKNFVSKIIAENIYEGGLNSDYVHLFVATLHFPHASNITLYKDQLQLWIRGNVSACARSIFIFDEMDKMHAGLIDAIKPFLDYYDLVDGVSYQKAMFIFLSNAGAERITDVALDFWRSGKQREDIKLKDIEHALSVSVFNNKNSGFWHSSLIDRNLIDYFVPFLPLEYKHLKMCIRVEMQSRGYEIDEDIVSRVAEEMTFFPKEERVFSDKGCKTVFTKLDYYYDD
Regarding `CON=C(C)CCC(=O)OC[C@H]1O[C@H](C#Cc2ccccc2)C=C[C@@H]1Oc1ccc(C)cc1`, the composite z-score came to 0.552.

As for `CC(C)(C)N1C(=O)[C@H]2[C@H]3[C@H](O)[C@H](O)CC(=NOC[C@@H](O)COCc4ccco4)[C@@H]3CC[C@H]2C1=O`, the composite z-score is 0.334.

Take `CO[C@@H]1[C@H](O)CO[C@H]1C=Cc1ccccc1`: the composite z-score was -0.518.

Regarding `CCN1C(=O)[C@H]2[C@H]3[C@H](O)[C@H](O)CC(=NOCC[C@@H]4C=C[C@H](OC(C)=O)[C@@H](COC(C)=O)O4)[C@@H]3CC[C@H]2C1=O`, the composite z-score came out at 0.014.

Regarding `CO[C@@H](C1CCCCC1)[C@@H](C)[C@H](OCc1cccc(Br)c1)[C@@H](C)CO`, the composite z-score was -0.0604.

Consider `CCOC(=O)CCN1C(=O)[C@H]2[C@H]3[C@H](O)[C@H](O)CC(=NOCC(C)C)[C@@H]3CC[C@H]2C1=O`, for which the composite z-score came out at 2.79.

For the compound `CCOC(=O)CCN1C(=O)[C@H]2[C@H]3[C@H](O)[C@H](O)CC(=NO[C@@H]4O[C@H](CO)[C@@H](O)[C@H](O)[C@H]4O)[C@@H]3CC[C@H]2C1=O`, the composite z-score amounted to 1.87.

The compound `CO[C@H]1COC(=O)CC=C[C@@H](C)COC(=O)[C@H]2CCCN2C(=O)CC=C[C@H]1C` displayed a composite z-score of 2.24.

`CCOC(=O)[C@H](Cc1ccccc1)NC(=O)CCC1CC(OC(=O)NCc2cccc3ccccc23)CC2(CCCC(COC(=O)NCCc3ccccc3OC)O2)O1` (stereo partly specified) came in with a composite z-score of 0.265.

As for `Cc1ccc(S(=O)(=O)N[C@@H]2COC(=O)CC=C[C@@H](C)[C@H](NS(=O)(=O)c3ccc(C)cc3)COC(=O)[C@H](C)NC(=O)CC=C[C@H]2C)cc1`, the composite z-score was -0.0787.

Regarding `CCN1C(=O)[C@H]2[C@H]3[C@H](O)[C@H](O)CC(=NOCC=C(C)CCC=C(C)C)[C@@H]3CC[C@H]2C1=O`, the composite z-score stood at 2.38.

With `O=C1[C@H]2[C@H]3[C@H](O)[C@H](O)CC(=NOC[C@@H](O)COCc4ccco4)[C@@H]3CC[C@H]2C(=O)N1Cc1ccccc1`, the composite z-score was determined as 3.04.

As for `O=C1[C@H]2CCn3c(=O)n(-c4ccccc4)c(=O)n3[C@H]2[C@H](O)[C@@H]2O[C@H]12`, the composite z-score worked out at 0.0097.

Regarding `CON=C[C@@H](OC)[C@H](C)C=CCC(=O)OC`, the composite z-score was determined as 0.752.

On to `CC(C)=CCCC(C)=CCON=C1C[C@@H](O)[C@@H](O)[C@@H]2[C@@H]3C(=O)N(Cc4ccc5c(c4)OCO5)C(=O)[C@@H]3CC[C@@H]12`, for which the composite z-score is 1.01.

Compound `CC(=O)OC[C@H]1O[C@H](CC=NO[C@@H](C)c2cc(-c3c(C)cc(C)cc3C)no2)C=C[C@@H]1OC(C)=O` gave a composite z-score of 0.213.

`COc1ccc(-c2cnnc(CCCn3ccnc3-c3ccccc3)n2)cc1` displayed a composite z-score of 1.56.

In turn, `O=C1C2=CC[C@H]3C(=O)N(c4ccc(F)cc4F)C(=O)[C@H]3[C@H]2[C@H](O)[C@@H]2O[C@H]12` yielded a composite z-score of 0.528.

Compound `COC(=O)CC=C[C@@H](C)[C@@H](C=NOC[C@@H](O)COCc1ccco1)OC` showed a composite z-score of 3.02.

Compound `COC(=O)[C@H](C)NC(=O)CCC1CC(OC(=O)NCc2cccc3ccccc23)CC2(CCCC(COC(=O)NCCCN3CCCC3=O)O2)O1` (stereo partly specified) showed a composite z-score of 0.519.

Regarding `CCOC(=O)[C@H](CC(C)C)NC(=O)CCC1CC(OC(=O)NCc2ccc3c(c2)OCO3)CC2(CCCC(COC(=O)NCCc3ccccc3OC)O2)O1` (stereo partly specified), the composite z-score is -0.0035.

`CO[C@@H](C(C)C)[C@@H](C)C1OC(=O)CC1O` (stereo partly specified) returned a composite z-score of -0.118.

As for `Cc1ccc(C(C)C)n1C(=O)OC(C)(C)C`, the composite z-score is 0.356.

For the compound `CCOC(=O)[C@H](Cc1ccccc1)NC(=O)CCC1CC(OC(=O)NCc2ccc3c(c2)OCO3)CC2(CCCC(COC(=O)NCCOc3ccccc3)O2)O1` (stereo partly specified), the composite z-score worked out at 0.662.

With `CSCC[C@@H]1NC(=O)CC=C[C@@H](C)COC(=O)[C@H](C)COC1=O`, the composite z-score was 3.64.

`CO[C@H]1COC(=O)CCC[C@H](C)[C@@H](OC)COC(=O)CC=C[C@@H]1C` yielded a composite z-score of 0.0956.

For `CC(C)[C@@H](OCc1ccccc1)[C@H](C)C=NO[C@@H](C)c1cn([C@H](CO)Cc2ccccc2)nn1`, the composite z-score stood at 0.752.

`CCN1C(=O)[C@H]2[C@@H]3C(=CC[C@H]2C1=O)C(=O)[C@H]1O[C@H]1[C@H]3O` registered a composite z-score of 0.734.

The compound `CC(C)=CCCC(C)=CCON=C1C[C@@H](O)[C@@H](O)[C@@H]2[C@@H]3C(=O)N(C4CCCCC4)C(=O)[C@@H]3CC[C@H]12` registered a composite z-score of 0.46.

For `C=CC[C@@H]1C=C[C@H](ON=C[C@@H](NS(=O)(=O)c2ccc(C)cc2)[C@H](C)C=CCC(=O)OC)[C@@H](CO)O1`, the composite z-score turned out to be 0.359.

With `COC(=O)[C@H](C)NC(=O)CCC1CC(OC(=O)NCCc2ccc(F)cc2)CC2(CCCC(COC(=O)NCCOc3ccccc3)O2)O1` (stereo partly specified), the composite z-score turned out to be 0.37.

`CO[C@@H]1COC(=O)[C@H](COCc2ccccc2)NC(=O)CC=C[C@@H](C)[C@H](OC)COC(=O)[C@@H](C)NC(=O)CC=C[C@H]1C` registered a composite z-score of 1.53.

With `CC(CCC(=O)OC[C@H]1O[C@H](C#Cc2ccccc2)C=C[C@@H]1Oc1ccc(C)cc1)=NOC[C@@H](C)[C@H](OCc1ccccc1)C(C)C`, the composite z-score is -0.705.

`COC(=O)[C@H](C)NC(=O)CC=C[C@@H](C)[C@@H]1C=C[C@H](O)[C@@H](CO)O1` had a composite z-score of 0.945.

Turning to `C=CC[C@@H]1C=C[C@H](ON=C(C)CCN2CCCc3nc(C)c(C)cc32)[C@@H](CO)O1`, the composite z-score amounted to 2.17.

In turn, `O=C1C=C[C@@H](O)[C@@H]2[C@@H]3C(=O)N(Cc4ccccc4)C(=O)[C@@H]3CC[C@@H]12` came in with a composite z-score of 0.418.
